Screening results deposited in PubChem BioAssay by several laboratories.
aDG glyco up: activators of alpha-DG glycosylation, primary screen, uHTS, Pro5-aDG cells, AlphaScreen; alpha-DG glycosylation AlphaScreen (IIH6); 0% Pro5, 100% B10-LARGE cell signal; activation, % at 10 µM; 360,000 tested, 0.22% active; AID 624168, 2012;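 active = activation of at least 8% versus controls, or a plate z-score of at least 8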;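 note: Pro5 are CHO cells carrying HIG-tagged alpha-DG that lacks glycosylation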
p47phox inh: p47phox/p22phox peptide binding inhibitors, primary screen, biochemical, uHTS, NADPH oxidase regulatory subunit; 220,000 tested, 0.53% active; fluorescence polarization, 2 h; inhibition, % at 24.7 µM; Neutrophil cytosol factor 1 (Homo sapiens), P14598;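 active = inhibition above about 30%, limit read from the data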;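 note: 0% = p47phox with labelled peptide and 100% = labelled peptide alone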
ZTA DNA inh: counter-screen for EBNA-1 inhibitors: inhibitors of Epstein-Barr virus ZTA. P03206. ZTA-DNA binding, fluorescence polarization. inhibition, % at 11 µM. 320,000 tested, 0.15% active; in the data active = inhibition above about 33%
Rev-erbA mod: modulators of Rev-erb alpha DNA binding, primary screen, biochemical, FITC-DNA, fluorescence polarization, uHTS | Nuclear receptor subfamily 1 group D member 1 (Homo sapiens), P20393 | 370,000 tested, 0.79% active | Rev-erbα–FITC-DNA binding, 90 min | activity, % at 10 µM;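 active = activity above about 14%, limit read from the data; passing the limit was not always enough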;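 note: 0% = DMSO wells with 35 nM protein and 100% = DMSO wells with 750 nM protein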
Target sequence (P20393 whole entry, looked up): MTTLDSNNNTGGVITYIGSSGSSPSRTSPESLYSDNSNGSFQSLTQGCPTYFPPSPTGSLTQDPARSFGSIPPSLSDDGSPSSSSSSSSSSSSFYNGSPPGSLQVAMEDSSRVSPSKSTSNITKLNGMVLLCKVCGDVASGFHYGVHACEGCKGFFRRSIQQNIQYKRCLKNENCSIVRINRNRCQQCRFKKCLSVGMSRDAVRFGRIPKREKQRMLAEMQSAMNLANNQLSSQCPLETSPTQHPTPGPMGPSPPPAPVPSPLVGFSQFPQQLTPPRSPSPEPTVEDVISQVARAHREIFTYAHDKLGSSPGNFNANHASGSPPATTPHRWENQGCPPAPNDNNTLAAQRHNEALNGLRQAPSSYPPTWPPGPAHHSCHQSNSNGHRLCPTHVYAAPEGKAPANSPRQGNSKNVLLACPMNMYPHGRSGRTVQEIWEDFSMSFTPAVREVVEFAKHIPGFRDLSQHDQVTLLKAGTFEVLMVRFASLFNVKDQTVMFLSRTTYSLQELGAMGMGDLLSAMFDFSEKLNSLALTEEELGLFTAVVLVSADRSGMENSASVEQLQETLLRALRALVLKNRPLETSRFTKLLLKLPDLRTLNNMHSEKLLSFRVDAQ
PG9 Ab binder: binders of HIV-1 gp120 antibody PG9, primary screen, biochemical, TR-FRET; TR-FRET gp120-PG9 antibody binding; HIV-1 gp120 / PG9 antibody interaction; AID 624416, 2012; inhibition, % at 6.7 µM; 360,000 tested, 0.43% active; in the data active = inhibition above about 8.5%
EBNA-1 inhibitor: EBNA-1 DNA-binding inhibitors, primary screen, biochemical, fluorescence polarization; inhibition, % at 14.8 µM; 300,000 tested, 0.34% active; AID 1950, 2009; in the data active = inhibition above about 28%
EBNA-1 confirm: EBNA-1 DNA-binding inhibitors, retest, confirmation, biochemical, fluorescence polarization, triplicate; inhibition, % at 14.8 µM; AID 2292, 2010; shares compounds with EBNA-1 inhibitor; Recombinant EBNA-1 DBD, Cy5-DNA fluorescence polarization; 830 tested, 35% active;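 active = mean inhibition across replicates above a set limit taken from the earlier primary screen, cut at about 28% in these data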;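 note: plate controls were EBNA-1 protein with DMSO for no effect and wells lacking EBNA-1 for full effect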
ZTA DNA inh trip: EBV Zta DNA binding inhibitors, counter-screen for EBNA-1 inhibitor project, biochemical, fluorescence polarization, triplicate; shares compounds with EBNA-1 inhibitor; Zta-ZRE DNA binding, Cy5 fluorescence polarization; inhibition, % at 11.1 µM; 830 tested, under 10 active;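 active = mean inhibition over triplicates above a set limit taken from the primary EBNA-1 screen, cut at about 37% in these data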;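 note: purified full length Zta protein with Cy5 labeled ZRE DNA probe; 0% = Zta with DMSO and 100% = wells lacking Zta protein; inhibitors lower polarization by freeing the labeled DNA probe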
* hit, by the source's call; x = no result shown. A selection: hits, their analogues and other compounds. The true share with any hit is near 1.9%.

SMILES	aDG glyco up	p47phox inh	ZTA DNA inh	Rev-erbA mod	PG9 Ab binder	EBNA-1 inhibitor	EBNA-1 confirm	ZTA DNA inh trip
CCCN(CC(=O)Nc1ccc(C(N)=O)cc1)CC(=O)Nc1ccc(Cl)cc1Cl	0.2	-17.2	-0.2	-1.7	-2.0	28.7*	10.2	6.8
COc1ccc(NC(=O)CN(C)C(=O)c2cc(-c3ccc(OC)cc3)nc3ccccc23)cc1	-0.4	x	3.0	2.9	-2.5	31.4*	0.1	-3.5
Cc1ccc(S(=O)(=O)NCC2CCC(C(=O)NC3CCCCC3)CC2)cc1 (stereo not given)	-0.1	x	0.9	3.0	-1.6	48.9*	39.2*	3.1
CCn1c(C)cc(/C=C2\NC(=O)N(CC(=O)Nc3cccc(C)c3)C2=O)c1C	-0.7	6.3	11.7	1.7	-4.5	-6.7	x	x
O=S(=O)(c1ccc(Cl)nc1)N1CCC(Cc2ccccc2)CC1	0.4	x	x	-0.3	0.3	x	x	x
CCOc1ccc(NC(=O)COc2ccc(C(=O)NCc3cccnc3)cc2OC)cc1	-0.1	x	-23.2	-4.7	-1.8	4.8	x	x
Cc1ccccc1Nc1nc(N)nc(CSc2nc3ccccc3c(=O)n2CCCO)n1	0.0	-9.0	8.9	6.1	-0.8	42.2*	-1.8	5.5
CCCNC(=O)c1ccc(N2CCC3(CC2)CC(c2ccccc2)=NO3)c(N)c1	0.2	x	-2.8	-4.1	-0.6	50.8*	-5.4	-7.3
O=C1/C(=C/c2cccs2)SC(=S)N1NS(=O)(=O)c1ccccc1	0.0	-1.0	3.3	-3.9	-0.3	4.1	x	x
COc1ccc(-c2cc(C(=O)Nc3cnn(Cc4ccccc4C)c3)no2)cc1OC	0.1	-1.1	1.4	1.4	x	36.5*	22.7	10.2
N#CCC(=N)N1CCN(c2cccc(Cl)c2)CC1	0.0	-13.7	5.7	1.4	0.5	45.2*	-10.1	-1.3
O=C(COC(=O)c1cc(Cl)ccc1Cl)Nc1ccc2[nH]c(=O)[nH]c2c1	0.0	x	-7.4	3.2	-1.9	85.3*	28.4*	2.7
N#C/C(=C\c1cn(Cc2ccccc2C#N)c2ccccc12)C(=O)NCc1cccs1	x	-31.1	-13.8	1.2	-3.5	30.8*	2.3	-8.3
NC(=O)c1cccc(NC(=O)Nc2ccc(Cl)cc2)c1	0.1	x	7.2	-0.4	-0.8	37.8*	6.8	4.8
Cc1nnc(NC(=O)CSc2ncnc3scc(-c4ccccc4)c23)s1	-0.2	3.1	13.4	-11.1	-1.4	34.0*	29.1*	-6.7
Cn1c(/C(C#N)=C/c2ccc(-c3ccc(S(N)(=O)=O)cc3)o2)nc2ccccc21	-0.5	-11.0	7.1	2.9	-1.5	39.9*	38.4*	13.8
O=C(NCCCCNC(=O)c1ccc(Br)s1)c1ccc(Br)s1	0.0	-18.9	25.3	9.2	-20.6	46.0*	11.1	9.7
O=c1[nH]c(=O)n(C2C[C@@H](O)[C@@H](CO)O2)cc1F (stereo not given in full)	x	x	x	10.8	x	x	x	x
O=C(Nc1ccc(Br)cc1)c1ccc2ncsc2c1	0.1	x	3.4	-2.1	-0.9	3.2	x	x
CCOc1ccc(NC(=O)c2ccc(NC(=S)NC3CC3)cc2)cc1	0.0	-10.9	16.9	-0.1	-1.4	37.8*	28.4*	-4.6
O=[N+]([O-])c1cc([N+](=O)[O-])c(Oc2cccc3ccccc23)cc1NN1CCCCC1	-0.4	x	x	8.1	0.7	x	x	x
CCOc1ccc(NC(=O)c2ccc(C#CC(C)(C)O)cc2)cc1	0.3	-3.9	9.2	0.0	-1.7	30.2*	12.4	1.4
Cc1ccc(-n2c(SCC(=O)Nc3cccc4ccccc34)nnc2-c2cnccn2)cc1	x	x	x	-7.8	x	x	x	x
